# A selection: hits, their analogues and other compounds. The true share with any hit is near 27%.
# CYP2C19 inhib: inhibitors of human CYP2C19. P33261. CYP2C19 Supersomes, luciferin-H EGE luminescence, 30 min. inhibition, % at 5 µM. hit rate 21% among 96,000. AID 778;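 active = CYP2C19 inhibition above a set limit at 5 µM in the primary screen, cut at about 50% in these data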;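 note: plate controls were negative control wells for no effect and 2.5 mM tranylcypromine positive control for full effect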
# Target sequence (P33261 whole entry, looked up): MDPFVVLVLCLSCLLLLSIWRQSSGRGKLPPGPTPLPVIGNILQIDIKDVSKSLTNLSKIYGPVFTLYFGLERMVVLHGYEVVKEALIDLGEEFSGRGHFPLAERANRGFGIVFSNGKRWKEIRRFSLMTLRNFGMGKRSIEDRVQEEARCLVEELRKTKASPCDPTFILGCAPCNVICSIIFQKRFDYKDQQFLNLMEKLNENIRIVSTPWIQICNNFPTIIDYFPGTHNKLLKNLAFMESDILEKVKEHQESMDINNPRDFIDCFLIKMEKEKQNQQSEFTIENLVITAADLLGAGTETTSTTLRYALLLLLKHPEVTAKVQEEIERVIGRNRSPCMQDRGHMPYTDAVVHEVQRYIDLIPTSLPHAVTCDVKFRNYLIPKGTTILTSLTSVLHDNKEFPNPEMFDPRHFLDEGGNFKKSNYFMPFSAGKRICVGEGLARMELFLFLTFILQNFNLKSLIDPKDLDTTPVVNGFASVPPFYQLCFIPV
# CYP2C9 act: increases human cytochrome P450 2C9 activity; hit rate 1.4% among 96,000; AID 1024; activation factor at 5 µM; recombinant CYP2C9, luciferin-H conversion, luminescence; stronger effect = higher value; factor 1 = untreated enzyme, 0 = blocked; P11712;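 active = activation factor of 2 or more for CYP2C9 at a 5 µM dose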;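 note: 0 = sulfaphenazole-blocked wells and 1 = vehicle-only wells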
# CYP2C9 inh: human CYP2C9 inhibition | AID 777 | CYP2C9 Supersomes, luciferin-H conversion, luminescence | hit rate 20% among 96,000 | inhibition, % at 5 µM;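 active = blocking of liver enzyme CYP2C9 beyond about 50% at 5 µM, limit read from the data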
# CYP2C19 act: activators of human cytochrome P450 2C19; activation factor at 5 µM; 96,000 tested, under 10 active; recombinant CYP2C19, luciferin-H EGE luminescence; stronger effect = higher value; 0 = fully inhibited enzyme, 1 = untreated enzyme; P33261;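 active = activation factor of at least 2 at 5 µM in the primary screen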;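 note: 0 = wells with 2.5 mM tranylcypromine and 1 = vehicle-only wells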
# sEH activator: soluble epoxide hydrolase (human) activation | P34913 | purified human sEH enzymatic activity, activator screen | activation, % at 2 µM | hit rate 0.04% among 91,000; in the data active = activation above about 37%
# sEH inhibitor: inhibitors of human soluble epoxide hydrolase | P34913 | recombinant human sEH enzymatic activity assay | inhibition, % at 2 µM | hit rate 0.34% among 91,000; in the data active = inhibition above about 80%
# Starred values were filed as active, the others as inactive; nt = no result given.
SMILES,CYP2C19 inhib,CYP2C9 act,CYP2C9 inh,CYP2C19 act,sEH activator,sEH inhibitor
COC(=O)c1cc(NC2c3ccccc3C(=O)N2Cc2ccco2)cc(C(=O)OC)c1 (stereo not drawn),77*,0.7,31,0.2,nt,nt
Cc1ccc(C)c(Cn2c(CN(C)Cc3ccccc3)nc3c2c(=O)n(C)c(=O)n3C)c1,66*,0.1,92*,0.3,10,-6
Clc1cccc(CON/C=N/c2ncnc3sccc23)c1,80*,0.5,50*,0.2,-40,40
c1ccc(CSc2nnc(-c3sccc3-n3cccc3)o2)cc1,38,1.1,-9,0.6,-3,2
O=C(CCc1nc(-c2ccccc2F)no1)NCCN1CCc2ccccc2C1,60*,0.6,42,0.4,6,-3
O=C(Nc1cccc2nsnc12)c1ccc(-c2cccc(Cl)c2)o1,14,0.9,7,0.9,19,-22
CS(=O)CCC(NS(=O)(=O)c1ccccc1)C(=O)O (stereo not drawn),-17,0.9,5,1.2,nt,nt
COc1ccc(-n2nc(C(=O)N3CCN(Cc4ccc5c(c4)OCO5)CC3)c3ccccc3c2=O)cc1,33,0.3,74*,0.7,nt,nt
CCS(=O)(=O)c1ccc2c(c1)N(S(C)(=O)=O)CC(C(=O)NC1CC1)O2 (stereo not drawn),8,0.8,21,0.9,-4,5
Cc1nc(-c2ccccn2)sc1C(=O)Nc1ccc(F)cc1F,2,1.7,-74,1,-10,8
CC1(C)CC(=O)C2=C(C1)NC(=O)CC2C(=O)NCc1ccc(F)cc1 (stereo not drawn),5,1.1,-9,0.9,-1,-1
O=C(Nc1cc(C(F)(F)F)ccc1N1CCCCC1)c1cccc([N+](=O)[O-])c1,33,0.4,56*,0.7,18,-21
Cc1ccc(S(=O)(=O)N2CCOCC2)cc1NC(=O)COC(=O)CCC(=O)c1cccs1,16,0.9,14,0.8,-7,7
CCOC(=O)CCCn1nc(C)n2c(cc3sccc32)c1=O,nt,nt,nt,nt,-3,6
COCC(C)n1c(C)cc(C(=O)COC(=O)c2ccc3ncsc3c2)c1C (stereo not drawn),78*,1.8,-79,0.2,-8,8
CCOC(=O)N1CCN(c2nc3ccccc3nc2C(C#N)S(=O)(=O)c2ccc(C)cc2)CC1 (stereo not drawn),33,0.1,92*,0.7,-7,6
CC(C)OCCCNC(=O)CN1CCN(Cc2ccccc2Cl)C1=O,9,0.5,52*,0.9,18,-16
COc1ccc(S(=O)(=O)N(CC(=O)NCC2CCCO2)c2ccccc2)cc1OC (stereo not drawn),33,0.7,29,0.7,-9,9
Cc1cc(C)c(S(=O)(=O)c2ccccc2C)c(Cl)n1,66*,3.6*,-256,0.3,2,0
CCOC(=O)c1c(Nc2ccccc2)sc(/C=C2\C=Nc3ccccc32)c1O,32,0.3,73*,0.7,9,-10
Cc1ccc(CSc2sc(C(=O)c3ccccc3)c(N)c2C#N)cc1,31,0.4,61*,0.7,1,-3
O=C(COc1ccccc1)NCc1ccccc1,74*,0.9,9,0.3,22,-27
CSc1nc(Oc2ccc(C)cc2)cc(C(F)(F)F)n1,-6,1,0,1.1,-2,4
CCCCC(C)n1[nH]c(=O)cc1N (stereo not drawn),-2,0.9,7,1,11,-12
O=C(OCc1c(Cl)cccc1Cl)c1cnccn1,-9,1.1,-10,1.1,-5,3
SMILES,CYP2C19 inhib,CYP2C9 act,CYP2C9 inh,CYP2C19 act,sEH activator,sEH inhibitor
COc1ccc(-c2cc(C(=O)Nc3nc4c(C)cccc4s3)c3ccccc3n2)cc1OC,-4,0.6,35,1,8,-9
Cc1nc(NC(=O)CN(C)S(=O)(=O)c2ccc(Br)cc2)sc1C,94*,0.3,67*,0.1,8,-11
CC(=O)C1=NN(c2ccccc2)C2(S1)S/C(=C\c1ccccc1)C(=O)N2c1ccccc1 (stereo not drawn),-15,0.4,58*,1.1,2,0
CC1=C(C(N)=O)C(c2ccc(Cl)cc2Cl)n2ncnc2N1 (stereo not drawn),51*,1.1,-5,0.5,-8,8
CSc1cccc(NC(=O)C2CCCN(S(=O)(=O)c3ccc(F)cc3)C2)c1 (stereo not drawn),40,0.8,24,0.6,-37,37
CC1=C(C(=O)OC2CCCCC2)C(c2ccco2)n2ncnc2N1 (stereo not drawn),73*,0.5,52*,0.3,-26,29
COC(=O)C1(O)CC(CC(C)C)=NN1C(=O)c1ccccc1 (stereo not drawn),17,0.9,7,0.8,7,-4
COc1ccc(C2OC(=O)c3ccccc3S2)cc1 (stereo not drawn),30,1,3,0.7,nt,nt
Cc1ccccc1Nc1nc(N)nc(CSc2nnc(-c3ccccc3)n2C)n1,-9,1,-4,1.1,6,-6
CCOc1ccccc1CN1CCN(S(C)(=O)=O)CC1,32,1.1,-10,0.7,-8,9
O=C(NN1C(=O)c2ccc3c4c(ccc(c24)C1=O)CC3)c1ccc(Br)cc1,-14,3.5*,-252,1.1,-9,12
CC(C)CNC(=O)c1ccccc1NC(=O)Nc1ccccc1,32,0.5,52*,0.7,-2,3
CCC(=O)Nc1cc(C)c(NC(=O)c2ccco2)cn1,5,1.1,-8,1,-4,6
Cc1ccc(N2CCN(S(=O)(=O)N3CCCCCC3)CC2)cc1Cl,49,0.6,37,0.5,-12,10
CCC(=NC(C)c1ccccc1)c1c(O)n(C)c(=O)n(C)c1=O (stereo not drawn),68*,0.4,56*,0.3,-4,2
Cc1cc(C)nc(N2CCCC(C(=O)Nc3nc4ccc(S(C)(=O)=O)cc4s3)C2)n1 (stereo not drawn),87*,0.2,83*,0.1,-2,3
CC(C)(C)c1cn(-c2ccc(F)cc2)c(=S)[nH]1,63*,1.2,-18,0.4,5,-2
Cc1oc(-c2ccccc2)cc1C(=O)Nc1cccc2ccccc12,11,1.9,-88,0.9,3,0
COC(=O)c1ccc(NC(=O)CSCC(=O)OCC(=O)c2ccc(Br)cc2)cc1,20,0.7,28,0.8,13,-14
O=C(Nc1ccccc1)N1CCN(c2ccc(C(F)(F)F)cn2)CC1,29,0.8,24,0.7,-20,19
Cc1cc(C)cc(OC(=O)CS(=O)c2ccc(C(F)(F)F)cc2[N+](=O)[O-])c1 (stereo not drawn),-3,2*,-102,1,7,-7
Cn1c2ccccc2c2c(C(=O)N3CCN(C(=O)c4ccco4)CC3)cn(C3CCCCC3)c(=O)c21,40,0.3,74*,0.6,6,-11
COC(=O)c1ccc(C)c(NC(=O)Cn2cnc3ccccc3c2=O)c1,82*,0,99*,0.2,9,-9
CC1(C)Cc2nc3sc4c(SCC(=O)NCc5ccccc5)ncnc4c3cc2CO1,83*,0.3,73*,0.2,-34,34
COc1ccc(CCNC(=O)Cc2cc(OCc3ccccc3)c(OC)cc2[N+](=O)[O-])cc1OC,33,0.5,55*,0.7,-7,9
CCN(CC)C(=O)CSc1nnc(-c2ccco2)n1Cc1ccco1,8,0.8,18,0.9,17,-17

# Bioassay records: PubChem BioAssay, several laboratories
